{
  "source": "PubChem BioAssay AID720526",
  "about": "(National Center for Advancing Translational Sciences (NCATS), 2013)",
  "note": "Records with an inconclusive call do not appear. A call without a number means that no potency is given here. Active and inactive are the calls of the source. The call rests on the fitted dose curve; in most records, active means well fitted activation curve with a large enough effect; inconclusive means small, poorly fitted or top-dose-only effect; inactive means no such curve, though single readings can be large or run the other way. Potency means the concentration at half of the fitted maximal effect.",
  "data": [
    {"assay": "qHTS Assay for NPC1 Promoter Activators: Hit Validation Using Renila Luciferase Read-Out for NPC1", "details": "Huh7 NPC1 promoter-luciferase reporter, luminescence, 24 h; series mostly up to 76.9 µM", "how_it_was_run": "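Luciferase reporter read-out: promoter activation measured by luminescence after 10 min with detection reagent at room temperature. Cells were Huh7 with a stable NPC promoter-luciferase construct, treated 24 h at 37 deg C.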", "values": [
      {"smiles": "CC1CCCN(C(=S)Nc2ccc(Nc3ccccc3)cc2)C1", "note": "(stereo not given)", "Potency": "inactive"},
      {"smiles": "N#C/C(=C\\c1ccc[nH]1)C(=O)Nc1ccccc1Cl", "Potency": "23.2 µM (active)"},
      {"smiles": "COc1ccccc1CNC(=O)COc1ccc(C)cc1", "Potency": "inactive"},
      {"smiles": "O=C(CSc1nccn1Cc1ccco1)Nc1ccccc1F", "Potency": "36.8 µM (active)"},
      {"smiles": "O=C(c1cccc(Oc2ccc([N+](=O)[O-])cc2)c1)N1CCOCC1", "Potency": "inactive"},
      {"smiles": "COC(=O)c1ccccc1NC(=O)c1cc(-c2cccs2)on1", "Potency": "inactive"},
      {"smiles": "CN(C)C(CNC(=O)CNC(=O)c1ccc2ccccc2c1)c1ccccc1", "note": "(stereo not given)", "Potency": "inactive"},
      {"smiles": "CC1CC(C)CN(CC(=O)N2CCOCC2)C1", "note": "(stereo not given)", "Potency": "inactive"},
      {"smiles": "CCOc1ccc(CNC(=O)C2CCCN(S(C)(=O)=O)C2)cc1OC", "note": "(stereo not given)", "Potency": "inactive"},
      {"smiles": "O=C(NCCc1ccccc1)c1cc2ncc(Br)cn2n1", "Potency": "inactive"},
      {"smiles": "Cc1ccccc1NC(=O)CSc1ccc(-c2cccnc2)nn1", "Potency": "inactive"},
      {"smiles": "COc1ccc(NC(=S)NNC(=O)c2cccs2)cc1", "Potency": "inactive"},
      {"smiles": "CC(=O)[C@@H]1[C@@H](C(=O)c2ccc(C)cc2)[C@]2(C(=O)Nc3ccccc32)[C@H]2C=Cc3cc(F)ccc3N12", "Potency": "inactive"},
      {"smiles": "Cc1ccc(C(=O)Nc2ccc(N3CCN(C)CC3)nc2)cc1", "Potency": "inactive"},
      {"smiles": "COC(=O)c1sccc1NC(=S)OC", "Potency": "inactive"},
      {"smiles": "O=C(NC(=S)Nc1ccc(CN2CCCCC2)cc1)c1cc2ccccc2o1", "Potency": "inactive"},
      {"smiles": "NC(=O)C1(NC(=O)[C@@H]2CC3(CC(c4cccc(NC(=O)[C@@H]5CCC(=O)N5)c4)=NO3)CN2C(=O)c2ccccc2)CC1", "note": "(stereo not given in full)", "Potency": "inactive"},
      {"smiles": "COc1ccc2oc(=O)c(C(=O)NC(C)c3ccccc3)cc2c1", "note": "(stereo not given)", "Potency": "inactive"},
      {"smiles": "CCCC(C)NC(=O)c1ccc(OCc2ccc(Cl)cc2)c(OC)c1", "note": "(stereo not given)", "Potency": "inactive"},
      {"smiles": "Cc1ccc(NC(=O)c2ncc(Cl)c(Cl)c2Cl)cc1C", "Potency": "inactive"}
    ]}
  ]
}
